# Results published in the supplement of paper PMC9262897, “Low-cost anti-mycobacterial drug discovery using engineered E. coli” (Nature Communications, 2022).
# Where a name gives a salt, the structure may show the parent alone. ± gives the standard deviation of the averaged measurements.
# Assays:
# Test in all cases: growth (OD600 after 10 h); higher = more growth (less inhibition)
# [1] = test system: E. coli TESEC Alr+ wild-type control; conditions: compound 0.1 mM; raw OD600 reference: median of DMSO wells 0.241, cell-free background 0.041
# Experimental: (§1)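 TESEC Mtb Alr E. coli, or the Alr+ wild-type control, in 384-well plates with Prestwick library compounds at 0.1 mM and 1% DMSO, across arabinose induction levels of 1E3 to 1E7 nM. Growth is read as OD600 after 10 h at 37 °C in triplicate biological replicates.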
# [2] = test system: E. coli TESEC Mtb Alr; conditions: compound 0.1 mM
# Experimental: as §1
# [3] = test system: E. coli TESEC Mtb Asd; conditions: compound 0.1 mM
# Experimental: (§2)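 TESEC E. coli strains in which the native enzyme is deleted and replaced by arabinose-inducible Mtb Asd, DapB, CysH or TrpD, each grown in its selective medium. Strains were screened against the Prestwick library at 0.1 mM and 1% DMSO in 384-well format at low and high arabinose induction. Growth is read as OD600 after 10 h in triplicate.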
# [4] = test system: E. coli TESEC Mtb DapB; conditions: compound 0.1 mM
# Experimental: as §2
# [5] = test system: E. coli TESEC Alr+ wild-type control; conditions: compound 0.1 mM; raw OD600 reference: median of DMSO wells 0.49, cell-free background 0.052
# Experimental: (§3)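 TESEC Mtb Alr E. coli (ΔaraC ΔtolC ΔentC Δalr ΔdadX, arabinose-inducible Mtb Alr) or the Alr+ wild-type control strain, grown in defined M9-fructose medium without D-alanine in 96-well plates with Prestwick library compounds at 0.1 mM and 1% DMSO. Low Alr induction is 0.1 µM arabinose and high induction is 10 mM arabinose.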
# [6] = test system: E. coli TESEC Mtb Alr; conditions: compound 0.1 mM; remark: listed apart in the source
# Experimental: as §3
# [7] = arabinose 1000 nM, raw OD600 reference: median of DMSO wells 0.294, cell-free background 0.041
# [8] = arabinose 10000 nM, raw OD600 reference: median of DMSO wells 0.264, cell-free background 0.041
# [9] = arabinose 100000 nM, raw OD600 reference: median of DMSO wells 0.201, cell-free background 0.041
# [10] = arabinose 1000000 nM, raw OD600 reference: median of DMSO wells 0.193, cell-free background 0.041
# [11] = arabinose 10000000 nM, raw OD600 reference: median of DMSO wells 0.146, cell-free background 0.041
# [12] = arabinose induction (level): High, raw OD600 reference: median of DMSO wells 0.331, cell-free background 0.041
# [13] = arabinose induction (level): Low, raw OD600 reference: median of DMSO wells 0.417, cell-free background 0.041
# [14] = arabinose induction (level): High, raw OD600 reference: median of DMSO wells […], cell-free background 0.041
# [15] = arabinose induction (level): Low, raw OD600 reference: median of DMSO wells 0.227, cell-free background 0.041
# [16] = arabinose 100 nM, raw OD600 reference: median of DMSO wells 0.413, cell-free background 0.052
# [17] = arabinose 10000000 nM, raw OD600 reference: median of DMSO wells […], cell-free background 0.052
SMILES,growth [1],"growth [2, 7]","growth [2, 8]","growth [2, 9]","growth [2, 10]","growth [2, 11]","growth [3, 12]","growth [3, 13]","growth [4, 14]","growth [4, 15]",growth [5],"growth [6, 16]","growth [6, 17]"
Nc1ncn(C2OC(CO)C(O)C2O)c(=O)n1 (stereo not drawn) [Azacytidine-5],0.093 ± 0.0029,0.106 ± 0.0065,0.0449 ± 0.0005,0.113 ± 0.0011,0.0465 ± 0.00069,0.0822 ± 0.0002,0.125 ± 0.0088,0.192 ± 0.065,0.199 ± 0.03,0.193 ± 0.027,0.4795 ± 0.0037,0.385 ± 0.022,0.066 ± 0.0049
CCCCc1oc2ccccc2c1C(=O)c1cc(I)c(OCCN(CC)CC)c(I)c1 [Amiodarone hydrochloride],0.263 ± 0.01,0.325 ± 0.0083,0.324 ± 0.0065,0.193 ± 0.0069,0.177 ± 0.0065,0.153 ± 0.0059,0.284 ± 0.017,0.338 ± 0.033,0.185 ± 0.0075,0.227 ± 0.0068,0.58 ± 0.025,0.424 ± 0.057,0.316 ± 0.044
CN(CCCCCCCCCCN(C)C(=O)Oc1cccc([N+](C)(C)C)c1)C(=O)Oc1cccc([N+](C)(C)C)c1 [Demecarium bromide],0.04127 ± 0.00031,0.0415 ± 0.00053,0.03993 ± 5.8e-05,0.0453 ± 0.0065,0.03943 ± 0.00023,0.0426 ± 0.0012,0.0473 ± 0.00079,0.047 ± 0.0013,0.0492 ± 0.00091,0.0493 ± 0.0005,0.051 ± 0.00093,0.0633 ± 0.0063,0.0536 ± 0.0014
CC[C@@]1(O)C(=O)OCc2c1cc1n(c2=O)Cc2cc3c(CN(C)C)c(O)ccc3nc2-1 [Topotecan],0.235 ± 0.0064,0.271 ± 0.01,0.271 ± 0.0034,0.345 ± 0.039,0.127 ± 0.0043,0.183 ± 0.015,0.214 ± 0.029,0.317 ± 0.044,0.202 ± 0.067,0.178 ± 0.014,0.483 ± 0.024,0.393 ± 0.0043,0.269 ± 0.0042
CCCCNc1ccc(C(=O)OCCOCCOCCOCCOCCOCCOCCOCCOCCOC)cc1 [Benzonatate],0.241 ± 0.0078,0.279 ± 0.0063,0.252 ± 0.011,0.217 ± 0.0091,0.148 ± 0.006,0.157 ± 0.0052,0.245 ± 0.012,0.405 ± 0.0093,0.17 ± 0.017,0.206 ± 0.036,0.444 ± 0.033,0.407 ± 0.012,0.264 ± 0.12
C[C@]12CCC(=O)C=C1CC[C@@H]1[C@@H]2[C@@H](O)C[C@@]2(C)[C@H]1CC[C@]2(O)C(=O)CO [Hydrocortisone base],0.218 ± 0.012,0.265 ± 0.024,0.253 ± 0.0038,0.173 ± 0.026,0.169 ± 0.0059,0.137 ± 0.0037,0.294 ± 0.076,0.307 ± 0.074,0.183 ± 0.017,0.209 ± 0.047,0.578 ± 0.1,0.407 ± 0.0089,0.302 ± 0.0092
NC(=O)OCC(O)COc1ccc(Cl)cc1 (stereo not drawn) [Chlorphensin carbamate],0.251 ± 0.011,0.287 ± 0.016,0.2846 ± 0.0028,0.245 ± 0.022,0.2014 ± 0.002,0.162 ± 0.0045,0.364 ± 0.046,0.379 ± 0.024,0.214 ± 0.014,0.279 ± 0.041,0.523 ± 0.01,0.416 ± 0.019,0.366 ± 0.023
CCS(=O)(=O)CCn1c([N+](=O)[O-])cnc1C [Tinidazole],0.237 ± 0.0086,0.286 ± 0.011,0.256 ± 0.0041,0.198 ± 0.0079,0.169 ± 0.0069,0.139 ± 0.005,0.345 ± 0.048,0.405 ± 0.013,0.204 ± 0.0081,0.212 ± 0.027,0.521 ± 0.092,0.402 ± 0.0095,0.315 ± 0.0068
O=C(O)c1cn(-c2ccc(F)cc2)c2cc(N3CCNCC3)c(F)cc2c1=O [Sarafloxacin],0.0422 ± 0.00026,0.0454 ± 0.0031,0.0399 ± 0.0003,0.04133 ± 0.00015,0.0405 ± 0.0013,0.0412 ± 0.0021,0.0475 ± 0.0021,0.047 ± 0.0013,0.0494 ± 0.00055,0.0482 ± 0.00017,0.0534 ± 0.00044,0.0545 ± 0.00093,0.0532 ± 0.0002
CCN(CC)C(=O)/C(C#N)=C/c1cc(O)c(O)c([N+](=O)[O-])c1 [Entacapone],0.0523 ± 0.00059,0.0552 ± 0.0036,0.0571 ± 0.00062,0.0534 ± 0.0015,0.0544 ± 0.00092,0.0482 ± 0.00026,0.142 ± 0.005,0.149 ± 0.029,0.138 ± 0.007,0.172 ± 0.0056,0.144 ± 0.02,0.195 ± 0.011,0.0695 ± 0.0028
N[C@@H](Cc1cc(I)c(Oc2ccc(O)c(I)c2)c(I)c1)C(=O)O [Liothyronine],0.18 ± 0.012,0.211 ± 0.012,0.2 ± 0.0047,0.177 ± 0.0039,0.134 ± 0.0031,0.162 ± 0.003,0.32 ± 0.038,0.152 ± 0.017,0.232 ± 0.0046,0.264 ± 0.017,0.36 ± 0.023,0.373 ± 0.035,0.272 ± 0.015
C[C@H](CS)C(=O)N1CCC[C@H]1C(=O)O [Captopril],0.259 ± 0.003,0.291 ± 0.019,0.253 ± 0.012,0.198 ± 0.027,0.176 ± 0.0095,0.148 ± 0.011,0.358 ± 0.044,0.399 ± 0.027,0.187 ± 0.019,0.21 ± 0.027,0.475 ± 0.059,0.41 ± 0.0091,0.382 ± 0.021
CCOC(=O)n1ccn(C)c1=S [Carbimazole],0.239 ± 0.0029,0.297 ± 0.0079,0.27 ± 0.012,0.192 ± 0.0037,0.212 ± 0.0081,0.145 ± 0.0022,0.346 ± 0.079,0.284 ± 0.037,0.216 ± 0.011,0.239 ± 0.025,0.607 ± 0.05,0.424 ± 0.011,0.407 ± 0.0073
CN(C(=O)C(Cl)Cl)c1ccc(OC(=O)c2ccco2)cc1 [Diloxanide furoate],0.185 ± 0.0099,0.264 ± 0.018,0.256 ± 0.01,0.169 ± 0.0067,0.172 ± 0.0079,0.167 ± 0.004,0.366 ± 0.011,0.353 ± 0.024,0.2046 ± 0.0011,0.21 ± 0.02,0.609 ± 0.087,0.415 ± 0.016,0.374 ± 0.025
CC(=O)N1CCN(c2ccc(OCC3COC(Cn4ccnc4)(c4ccc(Cl)cc4Cl)O3)cc2)CC1 (stereo not drawn) [Ketoconazole],0.05323 ± 0.00038,0.0525 ± 0.0042,0.04237 ± 0.00035,0.0541 ± 0.0007,0.04317 ± 0.0004,0.05383 ± 5.8e-05,0.0601 ± 0.0054,0.0507 ± 0.0015,0.0759 ± 0.0062,0.0712 ± 0.0069,0.0814 ± 0.011,0.32 ± 0.041,0.0608 ± 0.0022
CC1(C)O[C@@H]2C[C@H]3[C@@H]4CCC5=CC(=O)C=C[C@]5(C)[C@H]4[C@@H](O)C[C@]3(C)[C@]2(C(=O)CO)O1 [Desonide],0.185 ± 0.0048,0.252 ± 0.0091,0.254 ± 0.011,0.172 ± 0.014,0.15 ± 0.005,0.144 ± 0.0029,0.208 ± 0.0068,0.378 ± 0.065,0.181 ± 0.005,0.248 ± 0.034,0.496 ± 0.062,0.414 ± 0.011,0.302 ± 0.019
